Assay outcomes from PubChem.
In the library only some 2.8% were active in any assay of this set; here they are far more common.
IDE cell inh: inhibitors of human insulin-degrading enzyme in cells | AID 434962 | HEK cells, FAbetaB cleavage, fluorescence polarization | hit rate 0.41% among 320,000 | inhibition, % at 5.59 µM | P14735;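 active = percent inhibition above the average of all tested compounds plus 3 SD, set per screening campaign, cut at about 16% in these data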;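 note: IDE supplied by intact live HEK cells; FP after avidin binding of uncleaved biotin substrate so inhibition keeps polarization high; 0% = DMSO wells and 100% = 60 µM reference IDE inhibitor Ii1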
PP1 counter: PP1-alpha (human) inhibition in PP5 counter-screen; P62136; purified PP1alpha, OMFP fluorescence; inhibition, % at 6.7 µM; hit rate 0.9% among 320,000;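 active = inhibition above the mean inhibition of all tested compounds plus 3 SD, computed separately for each screening campaign, cut at about 15% in these data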
Granule exo inh: blocks lytic granule exocytosis; TALL-104 LAMP-1 surface exposure, flow cytometry; cells stimulated with thapsigargin and PMA; inhibition, % at 10 µM; hit rate 0.66% among 360,000; AID 651702;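 active = inhibition above about 55%, limit read from the data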
PP5 inh: inhibitors of human protein phosphatase 5 (PP5) | AID 1987 | P53041 | hit rate 0.18% among 320,000 | purified PP5c, OMFP substrate fluorescence | inhibition, % at 6.7 µM;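 active = inhibition above the campaign's mean inhibition across all tested compounds plus 3 SD, cut at about 9.5% in these data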;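 note: 0% = DMSO only and 100% = 100 µM cantharidin control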
Target sequence (P53041 whole entry, looked up): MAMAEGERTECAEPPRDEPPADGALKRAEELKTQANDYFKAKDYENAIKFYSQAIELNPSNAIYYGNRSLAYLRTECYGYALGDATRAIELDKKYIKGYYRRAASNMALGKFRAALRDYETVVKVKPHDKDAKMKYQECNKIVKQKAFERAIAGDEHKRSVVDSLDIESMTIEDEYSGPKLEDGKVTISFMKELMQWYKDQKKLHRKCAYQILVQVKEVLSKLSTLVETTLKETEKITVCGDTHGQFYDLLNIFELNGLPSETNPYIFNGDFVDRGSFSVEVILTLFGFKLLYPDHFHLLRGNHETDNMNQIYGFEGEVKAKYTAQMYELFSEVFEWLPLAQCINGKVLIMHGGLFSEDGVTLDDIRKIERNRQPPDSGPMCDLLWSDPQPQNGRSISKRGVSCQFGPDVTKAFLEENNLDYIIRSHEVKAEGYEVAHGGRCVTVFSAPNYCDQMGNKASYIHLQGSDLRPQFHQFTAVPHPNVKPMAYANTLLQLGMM
SKKanGAS inh: inhibitors of SKKanGAS S. pyogenes growth in kanamycin (SK-promoter or general growth effect). BacTiter-Glo, 6 h. inhibition, % at 7.5 µM. hit rate 1.3% among 300,000. AID 1662;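 active = mean replicate score, as percent of positive control median, at least 50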;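 note: strain carries kanamycin resistance gene driven by streptokinase promoter and grows in 40 µg/ml kanamycin; loss of luminescence reflects streptokinase promoter inhibition or plain growth inhibition; 0% = median of DMSO wells and 100% = positive control at its reference dose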
IDE cell activ: activators of human insulin-degrading enzyme in cells; hit rate 0.073% among 340,000; P14735; activation, % at 5.96 µM; HEK cells, FAbeta-B cleavage, fluorescence polarization; 0% vehicle, 100% cell-free pure enzyme wells;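 active = activation above the mean of all tested compounds plus 3 SD, set per screening campaign, cut at about 17% in these data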
An asterisk follows results filed as active; / = not tested or not shown.

SMILES	IDE cell inh	PP1 counter	Granule exo inh	PP5 inh	SKKanGAS inh	IDE cell activ
O=C(Nc1ccccc1C(=O)Nc1nnc(C(F)(F)F)s1)c1ccccc1Cl	-4.0	12.0	16.6	6.4	100.6*	5.4
Cc1cc(C)c2nc(NNC(=O)c3cc(=O)c4ccccc4o3)sc2c1	2.4	5.9	1.8	0.5	84.8*	-0.2
Oc1ccccc1-c1cc(-c2cccc(F)c2)n[nH]1	-8.6	3.5	2.8	4.8	1.7	3.0
COc1cc2c(cc1NC(=O)c1cc(-c3ccncc3)nc3ccccc13)oc1ccccc12	1.2	15.4*	1.4	1.2	9.0	-3.8
COc1ccc(N2C(=O)CC3(CCCC3)CC2=O)cc1	-6.0	-0.1	-2.9	-1.4	0.2	-2.2
CCCCCCC(=O)N(O)C1CC(=O)N(c2ccc(Cl)cc2)C1=O (centres undefined)	-4.8	1.7	72.2*	-1.4	3.7	-0.7
C=C1CC(COc2ccc3c(C)c(Cl)c(=O)oc3c2)(c2ccccc2)OC1=O (centres undefined)	/	/	3.2	/	/	0.1
COc1ccc(OC)c(C(C[N+](=O)[O-])c2c(C)cc3ccccn23)c1 (centres undefined)	-5.4	6.9	75.1*	-1.6	-7.9	0.2
COc1cc(/C=C2\SC(=Nc3cccnc3)NC2=O)cc(OC)c1OC	12.2	-1.7	-5.2	5.2	49.7*	/
Cc1occc1-c1nnc(SCC(=O)c2cc3ccccc3oc2=O)o1	1.4	1.0	-2.6	-2.0	4.3	0.3
O=C1c2ccccc2CCCC12N=NCC2c1cccc2ccccc12 (centres undefined)	-2.2	-1.1	3.3	-1.0	49.8*	0.8
COc1cc(CC(=O)NC2CCCc3ccccc32)cc(OC)c1OC (centres undefined)	-5.1	-2.8	60.4*	1.5	1.3	3.8
COc1ccc(C2=Nc3ccccc3N(C(=O)c3ccc(C(F)(F)F)cc3)C2C(=O)NCc2ccccc2)cc1 (centres undefined)	/	/	-12.5	/	/	/
O=C(COc1ccccc1)Nc1nnc(-c2ccc(Cl)cc2)o1	-4.0	17.2*	1.5	-3.9	43.5	7.7
COc1ccc(/C=C2\CN(Cc3ccccc3)C/C(=C\c3ccc(OC)c(O)c3)C2=O)cc1O	0.4	5.9	67.2*	2.8	21.3	8.0
COC(=O)c1ccc(NC(=O)c2sc3nc(-c4ccccc4)cn3c2C)cc1	9.2	-5.9	-0.8	0.3	71.1*	-13.0
CCC(C)c1ccc(C(C)NC(=S)NC2CCCCC2)cc1 (centres undefined)	1.4	-1.0	4.0	1.0	50.4*	-0.4
O=C(Cn1nc(CNc2ccc(Cl)cc2)[n+]2c1CCCCC2)c1ccc(Br)cc1	3.2	6.9	5.9	2.8	84.0*	4.3
O=C(Nc1nc(-c2cccc3ccccc23)cs1)c1cnccn1	-3.2	5.4	-7.9	-0.8	37.3	-0.3
CCNC(=S)Nn1cnc2ccccc21	-3.0	-4.6	1.7	-0.2	-1.5	7.5
COc1cc(/C=C/c2ccc3cccc(O)c3n2)c(Br)cc1O	2.1	12.9	-20.2	1.7	94.4*	-7.7
COc1ccc(/C=N/Nc2ncnc3c2[nH]c2ccccc23)c(OC)c1OC	6.6	3.1	-6.7	0.1	-2.8	-8.6
N#Cc1c(NC(=S)NC(=O)c2ccccc2)sc2c1CCN(CCc1ccccc1)C2	73.7*	11.4	/	-0.2	1.9	/
Cn1cc(CCC(=O)N2CCCC(N3CCN(c4ccccc4F)CC3)C2)cn1 (centres undefined)	1.6	-2.9	4.7	-1.6	-1.6	2.0
COc1ccc(-c2cc3nc(C)n(N)c(=O)c3s2)cc1	0.1	-3.0	-2.9	-1.2	88.4*	-2.4
SMILES	IDE cell inh	PP1 counter	Granule exo inh	PP5 inh	SKKanGAS inh	IDE cell activ
O=[N+]([O-])c1ccc(S(=O)(=O)CC(CN2CCCCC2)N2CCCCC2)cc1 (centres undefined)	-3.3	-4.5	64.1*	2.2	-14.7	-2.2
O=C1NCCN/C1=C\C(=O)c1cccc(Br)c1	3.4	-2.1	3.2	-0.2	-1.6	1.1
COc1ccc(Nc2nnc(Cc3ccc(Cl)cc3)c(=O)[nH]2)c(OC)c1	6.6	-0.3	0.5	0.8	10.7	2.3
C[C@H](NC(=O)c1ccccc1)C(=O)Nc1nc(-c2ccccn2)cs1	-0.5	7.2	3.4	2.4	19.4	-1.5
O=c1c2c(nc3c(-c4ccc(Cl)cc4)c[nH]n13)CCCC2	0.1	2.2	-0.4	1.5	71.0*	0.9
CCCCOc1ccc(C(=O)NNC(=O)C2C3C=CC(C3)C2C(=O)O)cc1 (centres undefined)	-0.2	1.6	-2.6	1.6	-4.6	-2.7
CC(C)(C)OC(=O)NCC12C=CC(O1)C1C(=O)N(Cc3ccccc3)C(=O)C12 (centres undefined)	3.5	-0.3	85.1*	0.7	1.5	-4.8
O=C(N/N=C/c1cc(Br)ccc1O)C(=O)Nc1ccccc1OC(F)(F)C(F)F	-1.4	6.1	-2.7	-1.0	102.8*	-6.5
CC(Oc1cc(Cl)ccc1Cl)C(=O)N/N=C\c1ccnn1C (centres undefined)	-2.8	-2.6	-9.3	-0.2	1.9	-2.6
COc1ccccc1OCCCc1c(C)n[nH]c1C	-2.1	0.6	-2.4	3.0	-5.6	-6.1
Cc1nc2c(sc(=S)n2Cc2ccco2)c(=O)n1CC(=O)Nc1cc(F)ccc1F	9.8	0.9	-4.9	-1.0	19.1	-1.1
CC(O)CN=c1cc(-c2ccccc2)oc2ccc(Cl)cc12 (centres undefined)	4.3	-0.3	-4.9	-1.3	0.3	-1.6
C[C@@H]1CC=C[C@H]2[C@H]1C(=O)N(Cc1ccccc1)[C@H]2c1ccc(Br)cc1F	-6.5	5.0	-7.7	2.3	51.9*	5.0
CCCc1nc2ccccc2c(=O)n1/N=C/c1c(C)[nH]n(-c2ccc(C)cc2)c1=O	8.4	2.5	2.3	2.5	96.6*	4.9
Cc1cccc(N2CCN(C(=O)c3ccc4c(c3)NC(=O)C(CSCc3cccc(F)c3)N4)CC2C)c1 (centres undefined)	-0.2	14.8	6.7	1.7	5.2	-5.0
Cc1cccc(N2C(=O)C(O)=C(C(=O)c3cccs3)C2c2ccc(Cl)cc2)n1 (centres undefined)	1.3	17.4*	-2.2	1.1	41.2	6.9
COc1cccc(NC(=S)N(CCCN2CCCC2)Cc2cccn2Cc2ccc(Cl)cc2)c1	6.2	-1.3	11.9	2.5	-0.3	6.4
CCOC(=O)CCCCCC(=O)Nc1ccc2c(c1)C(=O)N([C@@H](C)CO)C[C@@H](C)[C@H](CN(C)S(=O)(=O)c1cccs1)OCCCC[C@H](C)O2	/	/	-4.2	/	/	/
Cc1c(C=C(C#N)c2ccc([N+](=O)[O-])cc2)c(=O)n(-c2ccccc2)n1C	/	/	2.0	/	/	-2.5
Cc1nn(C2CCS(=O)(=O)C2)c2nc(C3CC3)cc(C(=O)Nc3ccc(C(N)=O)cc3)c12 (centres undefined)	/	/	1.9	/	/	1.4
O=C(NCc1ccccc1Br)c1ccco1	2.3	-5.1	-7.5	3.3	4.6	6.7
CCN(C(=O)c1cccc(S(=O)(=O)N2CCCCC2)c1)C1CCS(=O)(=O)C1 (centres undefined)	/	/	2.3	/	-1.5	1.9
CC(C)[C@H](NS(=O)(=O)c1ccccc1)C(=O)OCC(=O)N1N=C(c2ccc(Cl)cc2)CC1c1ccco1 (some centres undefined)	8.4	16.4*	-2.0	4.7	16.5	-0.9
Cc1cc(N)n(-c2ccccn2)n1	2.7	3.1	1.2	3.1	-1.4	6.0
C/C(=N\NC(=O)c1ccccc1N)c1ccc(NC(=O)Cc2ccccc2)cc1	/	/	-10.7	/	67.5*	-5.4
